Among all 300,000 compounds or so, about 480 (0.16%) were called active. Not all results are given here. Results with a measured potency or affinity are listed apart. A number with no mark means an inactive call.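 How the source made its calls: active means inhibition over 29.93%, a cutoff 3 SD above the screen mean, later confirmed by dose response; inconclusive means inhibition over 29.93% but no dose response follow-up; inactive means inhibition at most 29.93% or unconfirmed.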

This assay can be described thus: inhibitors of PhoP regulon expression, primary screen, Salmonella Typhimurium, GFP reporter (AID 1863).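 Further: 0% = low Mg2+ inducing control and 100% = high Mg2+ repressing control.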 The note with it: S. Typhimurium PhoP-regulated promoter GFP reporter, 4 h; at 50 µM; hits give high values.
In general, inhibition refers to the drop in the measured response relative to a control, in per cent. As for `Cc1ccc(SC2=C(Sc3ccc(C)cc3)C(=O)c3ccccc3C2=O)cc1`, the inhibition was 4.97%.

In the case of `O=S1(=O)N=C(SCCO)c2ccccc21`, the inhibition was -8.43%.

`CCn1c(SCC(=O)NCCc2ccccc2)nc2c([nH]c3ccccc32)c1=O`: the inhibition is -1.21%.

Regarding `CCCc1nc2ccc(NC(=O)NCCC(=O)OCC)cc2c(=O)n1Cc1cccc(Cl)c1`, the inhibition was 6.26%.

For `O=C(NOC(=O)c1ccccc1F)c1ccc(OC(F)F)cc1`, the inhibition is -1.76%.

Turning to `CCCCOC(=O)Cn1c(=O)n(CC(=O)OCCCC)c2ccccc21`, the inhibition was 1.46%.

Regarding `CCCCc1n(CC(=O)c2ccc(Cl)cc2)c2ccccc2[n+]1C`, the inhibition is 7.69%.

For the compound `CCOC(=O)Cn1c(=N)n(CCOc2cccc(C)c2)c2ccccc21`, the inhibition was -6.78%.

Consider `CCCCCOC(=O)Cn1c(=O)oc2ccc(C)cc21`, for which the inhibition is 8.75%.

`O=C(O)Cn1c(COc2ccc(Cl)cc2)nc2ccccc21`: the inhibition was -9.39%.

As to `Cn1c(COc2ccccc2O)[n+](C)c2ccccc21`, the inhibition was 19.1%.

For `CCCCCCCCCCOC(=O)Cn1c(COc2ccccc2C)[n+](C)c2ccccc21`, the inhibition was 13.3%.

For the compound `CCCCOC(=O)Cn1c2ccc(OC)cc2c2nc3ccccc3nc21`, the inhibition is -30.4%.

Regarding `Cc1onc(-c2c(Cl)cccc2Cl)c1C(=O)Nc1ccc2c(c1)OCO2`, the inhibition is 5.51%.

As to `CN1CCN(NC(=S)NC2CCCCC2)CC1`, the inhibition is 2.99%.

Take `CC1(c2ccncc2)Nc2ccccc2-c2nc3ccccc3n21` (stereo unspecified): the inhibition is 4.56%.

For `CC1CCCCC1NC(=O)CNC(=O)c1cccs1` (stereo unspecified), the inhibition is 0.65%.

In the case of `COC(=O)c1cc(OC)c(OC)cc1NC(=S)N1CCN(Cc2ccccc2)CC1`, the inhibition is -2.33%.

For the compound `CCN(Cc1ccccc1)Cc1ccc(OCc2ccccc2)cc1`, the inhibition was -0.23%.

Consider `CC(=O)c1ccc(OCc2cc(C(=O)N3CCN4CCCC4C3)no2)cc1` (stereo unspecified), for which the inhibition was -1.66%.

Regarding `CCCCCCOc1ccc(C(=O)O)cc1`, the inhibition is -7.54%.

Regarding `CCCCOC(=O)Cn1c(=O)oc2ccc(C)cc21`, the inhibition was 1.86%.

Consider `CCCCOC(=O)Cn1c(=N)n(CCC)c2ccccc21`, for which the inhibition was 8.26%.

As to `CCCCCOC(=O)Cn1c(=O)oc2ccccc21`, the inhibition is 5.08%.

In the case of `CCN(CC)CCN1C(=O)c2ccccc2NC1c1cccc(F)c1` (stereo unspecified), the inhibition was -1.91%.

As to `CCN(c1ccc(NC(=O)COC(=O)/C=C/c2cccs2)cc1)C(C)C`, the inhibition was 1.21%.

With `CCOc1ccc(S(=O)(=O)N(CCO)CCO)cc1-c1nc2c(C(C)(C)C)nn(C)c2c(=O)[nH]1`, the inhibition was 6.61%.

For the compound `CCc1cc(OCCCCNCc2ccccc2)ccc1Cl`, the inhibition is -6.28%.

For `Clc1ccc(OCCCNCc2ccccc2)c2ccccc12`, the inhibition was 13.7%.

As to `COCCCNCCCOc1ccc(Cl)cc1Br`, the inhibition was 16.4%.

Regarding `OCCNCCCOc1ccc(Cl)cc1Br`, the inhibition is 9.05%.

Turning to `Cc1cc(Br)ccc1OCCNCc1ccccc1`, the inhibition is 5.75%.

For the compound `COCCNCCCOc1ccc(Br)cc1Cl`, the inhibition is 2.25%.

As to `O=C(COC(=O)c1ccncc1)NCc1ccccc1`, the inhibition is -7.25%.

For `CN(CC(=O)Nc1ccc(OC(F)(F)F)cc1)C1CCCCC1`, the inhibition was 9.36%.

For the compound `COc1cccc(NC(=O)CN(C)C(=O)c2ccc(-c3ccccc3Cl)o2)c1`, the inhibition was -0.25%.

In the case of `COCc1cc(=O)[nH]c(-c2ccccc2)n1`, the inhibition is 9.5%.

For the compound `COc1ccc(/C=C2/SC(=O)N(CCC(=O)Nc3ccc(C)cc3)C2=O)cc1OC`, the inhibition is 1.5%.

As to `Clc1ccccc1OCCn1ccnc1`, the inhibition is 21.2%.

In the case of `Clc1ccc(OCCn2ccnc2)c(Cl)c1`, the inhibition was 26.6%.

On to `Clc1ccccc1OCCCn1ccnc1`, for which the inhibition is 2.45%.

For the compound `c1ccc2cc(OCCCn3ccnc3)ccc2c1`, the inhibition is -2%.

As for `COc1ccc(Cc2noc(CN(C)CC3CCN(Cc4ccccc4)CC3)n2)cc1OC`, the inhibition was 0.81%.

Turning to `N#CCCN(C(=O)CSc1nc2nc(-c3cccs3)cc(C(F)(F)F)c2c(=O)[nH]1)c1ccccc1`, the inhibition is -5.71%.

For the compound `CC(C)C(=O)NC(=S)Nc1ccccn1`, the inhibition is 1.05%.

Take `COc1ccc(-c2cc(C(=O)Nc3c(C)n(C)n(-c4ccccc4)c3=O)c3ccccc3n2)cc1`: the inhibition was 6.3%.

As for `O=C(O)CNC(=O)c1ccc(NC(=O)/C(=C/c2cccc([N+](=O)[O-])c2)NC(=O)c2ccco2)cc1`, the inhibition is 1.55%.

As to `COc1cc2nc(Nc3ccc(C)c(Cl)c3)nc(N)c2cc1OC`, the inhibition is -5.89%.

Regarding `Cc1ccc(Nc2nc(N)c3ccccc3n2)cc1C`, the inhibition was -7.22%.

Take `CCOC(=O)N1CCN(C(=O)c2ccc(C)c(S(=O)(=O)Nc3cccc(C)c3C)c2)CC1`: the inhibition was -9.54%.

As to `Cc1nc(SC(C(=O)c2ccccc2)c2ccccc2)nc2ccccc12` (stereo unspecified), the inhibition is 5.08%.

Regarding `O=Cc1c(N2CCC3(CC2)OCCO3)nc2ccccn2c1=O`, the inhibition was -5.94%.

`COc1ccc(/C=N/Nc2cc(C)nc3ccc(Br)cc23)cc1`: the inhibition was -2.21%.

With `Cc1cc(N/N=C/c2ccc(N(C)C)cc2)c2ccccc2n1`, the inhibition was 5.73%.

With `COc1cccc2c(N/N=C/c3ccccc3)cc(C)nc12`, the inhibition is -2.56%.

As for `Cc1cc(N/N=C/c2ccc(O)cc2)c2cccc(C)c2n1`, the inhibition is -15.4%.

`Cc1ccccc1NC(=O)NC1(C(=O)NCC2CCCO2)CCCCC1` (stereo unspecified): the inhibition was -0.07%.

Consider `CC1CCCC(C)N1/N=C/c1ccccc1Br` (stereo unspecified), for which the inhibition was -3.03%.

Turning to `CC1CCCC(C)N1/N=C/c1cccc(Br)c1` (stereo unspecified), the inhibition is -2.2%.

Regarding `CC1(C)NC(=O)N(CC(O)CN(c2ccccc2)S(=O)(=O)c2ccccc2)C1=O` (stereo unspecified), the inhibition is -1.71%.

With `Cc1ccc(C(=O)N/C(=C\c2ccco2)C(=O)NCc2cccnc2)cc1`, the inhibition is 2%.

Turning to `CC1(C)C(=O)Nc2ccccc2N1C(=O)Cn1ncc(Cl)c(Cl)c1=O`, the inhibition was 1.69%.

In the case of `O=C(Nc1cc(N2CCCCC2)ncn1)c1ccccc1`, the inhibition was 1.2%.

Turning to `COc1ccc(CCNC(=O)c2cc(COc3c(F)cccc3F)on2)c(OC)c1`, the inhibition is 6.23%.

On to `O=C(NC1CCCc2ccccc21)c1ccc([N+](=O)[O-])cc1` (stereo unspecified), for which the inhibition was -2.23%.

`O=[N+]([O-])c1ccccc1CNC1CCCc2ccccc21` (stereo unspecified): the inhibition is -9.02%.

Source of the values: PubChem BioAssay AID1863 (Southern Research Specialized Biocontainment Screening …, 2009).
